# Experimental data published in PubChem BioAssay (EPA / NIEHS).
# Active and inactive are the calls of the source. Rule for the calls: active = hit-call score of the fitted dose curve at least 0.9, where 1 is the maximum; inactive = score below 0.9.
# Read-out: growth arrest and DNA damage 45 (GADD45G), GADD45G (gene 10912)
# Assay: LTEA_HepaRG_GADD45G: Life Technologies and Expression Analysis (LTEA) Assay for growth arrest and DNA damage 45 (GADD45G) using HepaRG (AID 2283499)
# Conditions: mRNA level, 48 h; actives raise or lower the signal
# Method: LTEA_HepaRG is a cell based, multiplexed-readout assay that uses HepaRG, a human liver cell line, with measurements taken at 48 hours after chemical dosing on a 96-well plate.LTEA_HepaRG_GADD45G is one of 102 assay component(s) measured in the LTEA HepaRG cell culture assay. It is a marker of Cell proliferation, survival, death.Data from the assay component LTEA_HepaRG_GADD45G was analyzed into 1 endpoint. This assay endpoint, LTEA_HepaRG_GADD45G, was analyzed with bidirectional fitting relative to DMSO as the negative control and baseline of activity. Using a type of inducible reporter, measures of mRNA induction for gain or loss-of-signal activity can be used to understand regulation of transcription factor activity. To generalize the intended target to other relatable targets, this assay endpoint is annotated to the mutagenicity response intended target family, where the subfamily is Cell proliferation, survival, death.
# A total of 1060 chemcials from the ToxCast library were tested in eight-point concentration-response experiments. Cell culture and cytotoxicity assays were conducted at Thermo Fisher Scientific's Custom Services facility (Madison, WI). A single lot of human HepaRG cells (Thermo Fisher Scientific, Frederick, MD) was used for the cell culture experiments. 96-well format collagen type I coated plates of human HepaRG cells were prepared using established methods. Briefly, cryopreserved HepaRG cells were thawed, plated at a density of approximately 100,000 cells/well in HepaRG Thaw, Plate, and General Purpose media (HPRG770, Thermo Fisher Scientific), and incubated for 48 hours. 0.5% DMSO was selected as vehicle control to balance the requisite need of DMSO in HepaRG cultures to maintain differentiation (for example, baseline metabolism, proportions of hepatocytes vs. cholangiocytes), while enabling further hepatic receptor pathway activation (for example, PXR and CAR) in response to chemical exposure. 48 hours after plating, the culture medium was replaced with HepaRG Serum-Free Incudtion Media. Cells were exposed to each test chemical in duplicate and maintained in CO2 incubators for another 48 hours. Chemical plates were thawed to room temperature and 200x concentrations of treatment groups were prepared. 8-point conentration-reponse curves were made with the highest exposure at 100 uM, followed by half-log dilutions, all in 0.5% DMSO. Each test plate contained variouse controls, induction positive controls (1mM phenobarbital), cytotoxicity positive controls ([…] aflatoxin B1), vehicle controls (0.5% DMSO), and total lysis controls (0.5% DMSO). Cell morphology images were taken using an Essen IncuCyte FLR automated microscope, with six 96-well plates imaged in about 24 minutes. Images were captured and exported and JPEG files. Spent culture media was transfered to black-well plates for the LDH assay, and remaining media was sorted at -80 C for later use. Cells were treated with RLT buffer and frozen until shipped for gene expression analysis. Total RNA was isolated from the cell suspension in 75 uL of Buffer RLT (Qiagen, Germantown, MD 20874) by Quintiles/Expression Analysis (Durham, NC) using a custom isolation procedure. Total RNA from each plate well was transferred to a preamplification plate. Fluidigm's 96.96 Dynamic ArrayTM (Fluidigm, Amsterdam, the Netherlands) technology was used for gene expression analyses by quantitative reverse transcription polymerase chain reaction (qRT-PCR, performed by Quintiles/Expression Analysis, Durham, NC)89. Standard TaqManTM Assays (Applied Biosystems/ThermoFisher Scientific, Foster City, CA) were used to assess the expression of 93 genes selected based on their selectivity and sensitivity to important hepatic receptors known to be modulated by environmental chemicals; importance in human hepatocyte functionality; and hepatotoxicity. […]
SMILES,AC50,outcome
CN[C@H]1CC[C@@H](c2ccc(Cl)c(Cl)c2)c2ccc(S(N)(=O)=O)cc21,71.1 µM (active),–
CCOC(=O)CCC(=O)OCC,–,inactive
CCCCCCCC=O,–,inactive
Cc1ccccc1Cl,–,inactive
O=[N+]([O-])C(CO)(CO)CO,–,inactive
NCC1(Cc2noc(=O)[nH]2)CCCCC1,–,inactive
C1CCC(SSC2CCCCC2)CC1,–,inactive
Oc1ccc2c(c1)OC[C@@H](N1CCC(O)(c3ccc(F)cc3)CC1)[C@H]2O,–,inactive
COc1cc(-c2nc(NC(=O)c3cc4cc(C)cc(C)c4n3CC(=O)O)sc2CCC2CCCCC2)c(OC)cc1Cl,3.17 µM (active),–
CCNc1cccc(C)c1,–,inactive
NS(=O)(=O)c1cc2c(cc1Cl)NCNS2(=O)=O,–,inactive
COCCOC[C@H](CC1(C(=O)NC2CCC(C(=O)O)CC2)CCCC1)C(=O)Oc1ccc2c(c1)CCC2 (stereo not given in full),–,inactive
Cc1nc(-c2ccc3c(c2)CCN(CCC2CCC(NC(=O)/C=C/c4ccc(F)cc4)CC2)CC3)no1 (stereo not given),–,inactive
CN1CCCC1=O,–,inactive
CC(C)(C)c1cc(O)c(C(C)(C)C)cc1O,–,inactive
CCCCC(CC)COC(=O)CC(C(=O)OCC(CC)CCCC)S(=O)(=O)O (stereo not given),87 µM (active),–
O=C(N[C@@H](Cc1ccccc1)[C@@H](O)C(=O)N1C[C@@H](O)[C@@H](O)C1)c1cc2cc(Cl)ccc2[nH]1,–,inactive
CCCCCCCCCCC,–,inactive
CNCc1cc(F)ccc1Oc1ccc(Cl)c(Cl)c1,–,inactive
O=C(O)Cc1ccccc1Nc1c(Cl)cccc1Cl,–,inactive

SMILES,AC50,outcome
COc1cc(C=O)ccc1O,–,inactive
Clc1cc(Cl)c(Cl)cc1Cl,–,inactive
CC(C)c1ccc(C(=O)N=C(N)N)cc1S(C)(=O)=O,–,inactive
O=C(O)CCCCC(=O)O,–,inactive
CCCCCCCCCCO,–,inactive
Cc1ccc(C)c(C)c1,–,inactive
FC(F)(F)C(F)(F)C(F)(F)C(F)(F)C(F)(F)C(F)(F)CCI,–,inactive
Cc1cc(NC(=O)C(=O)O)cc(C)c1Oc1ccc(O)c2c1CCC2,–,inactive
CCCCCCCCCCCC(=O)OC,–,inactive
COc1ccc(S(=O)(=O)N2C(=O)[C@@](c3ccccc3OC)(N3C[C@H](O)C[C@H]3C(=O)N(C)C)c3cc(Cl)ccc32)c(OC)c1,16.5 µM (active),–
COCCOCCOC,–,inactive
CCCc1cc(=O)[nH]c(=S)[nH]1,–,inactive
Cc1ccc2ncccc2c1,–,inactive
CC(=O)Oc1ccccc1C(=O)O,–,inactive
NC(=O)Cn1c(=O)cc(CCN2CCN(c3nccc4sccc34)CC2)c2ccc(F)cc21,83.8 µM (active),–
Nc1ccc2c(c1)C(=O)c1ccccc1C2=O,3.17 µM (active),–
CCCCCCC(=O)OCC,–,inactive
CC(CO)OC(C)CO (stereo not given) (tested in a mixture with another compound),–,inactive
CCCCCCCCCCCCCO,–,inactive
CCCCCCOCCO,–,inactive
